Experimental data: PubChem BioAssay
The source made the active and inactive calls. Unless noted, the rule behind the calls is not given here.

Experiments:
[1] = test system: Wnt5a (protein binding on small-molecule microarray); assay: small molecules binding Wnt5a protein – biophysical, small-molecule microarray, 635/667 nm fluorescence, primary screen (AID 1142); details: 635 nm fluorescence, higher = more signal;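 note: fluorescence read at 667 nm with signal to noise per printed feature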
[2] = ATP-based viability of Huh7 replicon cells – cell-based, CellTiter-Glo luminescence, basal, 48 h, cytotoxicity control for HCV replication inhibitor project, primary screen (AID 1143); details: higher = more signal, called active from +8 up or from −8 down;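 note: Huh7 hepatoma cells carrying a hepatitis C replication reporter with no stimulus; test concentration not given here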
[3] = Pseudomonas biofilm growth suppression – PAO1 strain, BacTiter-Glo luminescence, LB-PBS, primary screen (AID 1144); details: P. aeruginosa PAO1 biofilm, 12 h, higher = more signal
[4] = basal CRE-LacZ reporter activity in PC12 – cell-based, unstimulated, primary screen (AID 1145); details: no forskolin, luminescence, 4.5 h, higher = more signal, called active from +8 up or from −8 down
[5] = forskolin-driven CRE-LacZ activity in PC12 – cell-based, CRE-LacZ reporter, forskolin-stimulated, primary screen (AID 1146); details: luminescence, 4.5 h, higher = more signal, called active from +8 up or from −8 down;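 note: PC12 cells with 6xCRE LacZ reporter stimulated by forskolin 10 µM; beta-galactosidase reporter signal reflecting CREB driven transcription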
[6] = molecular target: Streptavidin (Streptomyces avidinii) (UniProt P22629); assay: compounds binding control protein streptavidin – biophysical, small-molecule microarray, 635/667 nm fluorescence, artefact control for SMM compound annotation, primary screen (AID 1147); details: higher = more signal;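 note: signal reflects streptavidin binding to arrayed compounds as a control protein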
[7] = probe aInhba binding on compound microarray – biochemical, small-molecule microarray, 635/667 nm fluorescence, primary screen (AID 1148); details: higher = more signal;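 note: score merges 667nm spot fluorescence with signal-to-noise for antibody binding to printed compounds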
Torsin-1A (Homo sapiens) [8] = molecular target: Torsin-1A (Homo sapiens) (UniProt O14656); assay: TOR1A wild-type binding on microarray – cell lysate, small-molecule microarray, lysate, 635/667 nm, primary screen (AID 1149); details: COS7 hTOR1A-WT lysate, 635 nm fluorescence, higher = more signal
Torsin-1A (Homo sapiens) [9] = molecular target: Torsin-1A (Homo sapiens) (UniProt O14656); assay: torsin A mutant lysate binding on microarrays – cell lysate, small-molecule microarray, COS7 lysate, 635/667 nm fluorescence, primary screen (AID 1150); details: COS7 hTOR1A mutant lysate, 635 nm fluorescence, higher = more signal;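 note: score pools 667 nm emission and signal to noise measuring lysate protein binding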
[10] = test system: Sonic hedgehog protein (Shh); assay: Sonic hedgehog microarray binding compounds – biochemical, small-molecule microarray, 635/667 nm fluorescence, primary screen (AID 1151); details: 635 nm fluorescence, higher = more signal;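 note: Shh protein binding to compounds spotted on small-molecule microarray slides; score combines spot fluorescence intensity with signal-to-noise across triplicate slides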
[11] = optical density shifts of acrAB sulA E. coli – strain DRC41, OD650, 48 h, E. coli filamentation inducer project, primary screen (AID 1152); details: higher = more signal, called active from +8 up or from −8 down;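 note: E. coli MC1000 strain DRC41 lacking acrAB efflux pump and sulA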
[12] = probe aLefty1 binding on compound microarray – biochemical, small-molecule microarray, 635/667 nm fluorescence, primary screen (AID 1153); details: higher = more signal;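 note: score merges spot fluorescence with signal-to-noise ratio from the scanned slide images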
[13] = plasmodial surface anion channel blockers, osmotic lysis – cell-based, P. falciparum Indochina, OD700, 1 h, primary screen (AID 1154); details: P. falciparum Indochina infected RBC osmotic lysis, higher = more signal, called active from +8 up or from −8 down
[14] = plasmodial surface anion channel blockers, osmotic lysis – cell-based, P. falciparum Indochina, OD700, 2 h, primary screen (AID 1155);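 note: lysis reports solute entry through the parasite surface anion channel PSAC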; details: P. falciparum Indochina infected erythrocytes, higher = more signal, called active from +8 up or from −8 down
[15] = changes in parasitized red cell lysis, either direction – P. falciparum Indochina, OD700, 3 h, PSAC antagonist project, primary screen (AID 1156); details: P. falciparum-infected erythrocytes, osmotic lysis, higher = more signal, called active from +8 up or from −8 down
[16] = plasmodial surface anion channel blockers, osmotic lysis – cell-based, P. falciparum Indochina, OD700, 18 h, primary screen (AID 1157); details: P. falciparum Indochina infected erythrocytes, osmotic lysis OD700, 18 h; higher = more signal, called active from +8 up or from −8 down
[17] = S6 kinase pathway phospho-S6 level changes – cell-based, A549, cytoblot, luminescence, serum-stimulated, primary screen (AID 1158); details: 5 h, higher = more signal;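 note: serum-stimulated A549 lung adenocarcinoma cells; signal is phosphorylated S6 detected by cytoblot immunostaining with HRP secondary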
[18] = molecular target: NADPH oxidase 2 (Homo sapiens) (UniProt P04839); assay: compounds shifting NOX2 Amplex Red fluorescence – cell-based, HEK293-NOX2, PMA-stimulated, NOX inhibitor project, primary screen (AID 1159); details: 45 min, higher = more signal, called active from +8 up or from −8 down; note: test concentration not given here
[19] = molecular target: NADPH oxidase 4 (Homo sapiens) (UniProt Q9NPH5); assay: compounds shifting NOX4 Amplex Red fluorescence – cell-based, HEK293-NOX4, tetracycline-induced, NOX inhibitor project, primary screen (AID 1160); details: HEK293-NOX4, Amplex Red H2O2 fluorescence, 45 min; higher = more signal, called active from +8 up or from −8 down
[20] = molecular target: NADPH oxidase 5 (Homo sapiens) (UniProt Q96PH1); assay: compounds shifting NOX5 Amplex Red fluorescence – cell-based, HEK293-NOX5, NOX inhibitor project, primary screen (AID 1161); details: HEK293-NOX5, ionomycin, 45 min, higher = more signal
Chain of NADPH oxidase 5 (Homo sapiens) (Q96PH1 whole entry, looked up): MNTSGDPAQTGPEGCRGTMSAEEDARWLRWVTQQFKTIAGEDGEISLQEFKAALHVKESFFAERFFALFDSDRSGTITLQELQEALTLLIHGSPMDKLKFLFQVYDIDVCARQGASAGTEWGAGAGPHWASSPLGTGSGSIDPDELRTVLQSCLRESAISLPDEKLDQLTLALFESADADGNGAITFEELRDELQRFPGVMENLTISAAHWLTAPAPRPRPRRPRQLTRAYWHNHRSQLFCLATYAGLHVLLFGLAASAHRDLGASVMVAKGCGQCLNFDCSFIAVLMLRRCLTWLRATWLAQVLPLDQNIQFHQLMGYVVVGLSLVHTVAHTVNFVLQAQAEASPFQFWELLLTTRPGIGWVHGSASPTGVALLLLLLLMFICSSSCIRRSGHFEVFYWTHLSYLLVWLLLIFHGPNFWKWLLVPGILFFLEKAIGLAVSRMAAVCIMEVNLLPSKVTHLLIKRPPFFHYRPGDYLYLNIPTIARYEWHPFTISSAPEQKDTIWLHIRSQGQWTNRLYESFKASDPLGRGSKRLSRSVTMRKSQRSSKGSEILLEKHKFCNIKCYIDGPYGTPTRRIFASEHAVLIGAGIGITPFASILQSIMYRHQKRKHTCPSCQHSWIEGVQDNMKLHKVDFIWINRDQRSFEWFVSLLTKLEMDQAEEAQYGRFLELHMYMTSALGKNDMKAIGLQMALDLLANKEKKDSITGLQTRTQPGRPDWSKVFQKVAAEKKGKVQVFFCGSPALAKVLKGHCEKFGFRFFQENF

Chain of Streptavidin (Streptomyces avidinii) (P22629 whole entry, looked up): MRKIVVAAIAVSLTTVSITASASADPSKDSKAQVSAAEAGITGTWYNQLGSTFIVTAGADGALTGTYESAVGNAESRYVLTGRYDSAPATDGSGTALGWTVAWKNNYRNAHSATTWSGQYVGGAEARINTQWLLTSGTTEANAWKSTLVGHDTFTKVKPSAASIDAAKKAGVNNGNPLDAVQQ
Chain of Torsin-1A (Homo sapiens) (O14656 whole entry, looked up): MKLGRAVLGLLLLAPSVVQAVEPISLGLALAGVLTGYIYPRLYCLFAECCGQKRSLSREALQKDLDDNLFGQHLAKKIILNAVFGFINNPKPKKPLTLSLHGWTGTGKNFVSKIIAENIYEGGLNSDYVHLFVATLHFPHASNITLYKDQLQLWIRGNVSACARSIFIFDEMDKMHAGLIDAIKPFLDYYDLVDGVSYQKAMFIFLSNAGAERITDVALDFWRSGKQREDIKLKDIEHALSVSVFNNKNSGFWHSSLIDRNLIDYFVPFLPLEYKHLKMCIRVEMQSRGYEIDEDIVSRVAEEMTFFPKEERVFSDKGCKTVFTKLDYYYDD
Chain of NADPH oxidase 2 (Homo sapiens) (P04839 whole entry, looked up): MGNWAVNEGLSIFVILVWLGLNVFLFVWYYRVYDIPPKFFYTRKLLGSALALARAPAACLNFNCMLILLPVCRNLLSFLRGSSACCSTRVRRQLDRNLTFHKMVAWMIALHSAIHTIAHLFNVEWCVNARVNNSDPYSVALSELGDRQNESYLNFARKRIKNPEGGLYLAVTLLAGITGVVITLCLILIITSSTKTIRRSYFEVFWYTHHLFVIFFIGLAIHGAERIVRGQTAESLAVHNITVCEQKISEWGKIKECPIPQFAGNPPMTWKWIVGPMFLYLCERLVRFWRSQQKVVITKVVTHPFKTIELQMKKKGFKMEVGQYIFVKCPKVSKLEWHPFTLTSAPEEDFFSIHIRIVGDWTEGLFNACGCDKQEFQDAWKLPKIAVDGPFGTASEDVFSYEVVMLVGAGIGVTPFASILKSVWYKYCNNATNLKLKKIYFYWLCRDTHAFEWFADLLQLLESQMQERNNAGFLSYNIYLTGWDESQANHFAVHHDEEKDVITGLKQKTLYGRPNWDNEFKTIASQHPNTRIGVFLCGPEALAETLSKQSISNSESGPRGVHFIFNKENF
Chain of NADPH oxidase 4 (Homo sapiens) (Q9NPH5 whole entry, looked up): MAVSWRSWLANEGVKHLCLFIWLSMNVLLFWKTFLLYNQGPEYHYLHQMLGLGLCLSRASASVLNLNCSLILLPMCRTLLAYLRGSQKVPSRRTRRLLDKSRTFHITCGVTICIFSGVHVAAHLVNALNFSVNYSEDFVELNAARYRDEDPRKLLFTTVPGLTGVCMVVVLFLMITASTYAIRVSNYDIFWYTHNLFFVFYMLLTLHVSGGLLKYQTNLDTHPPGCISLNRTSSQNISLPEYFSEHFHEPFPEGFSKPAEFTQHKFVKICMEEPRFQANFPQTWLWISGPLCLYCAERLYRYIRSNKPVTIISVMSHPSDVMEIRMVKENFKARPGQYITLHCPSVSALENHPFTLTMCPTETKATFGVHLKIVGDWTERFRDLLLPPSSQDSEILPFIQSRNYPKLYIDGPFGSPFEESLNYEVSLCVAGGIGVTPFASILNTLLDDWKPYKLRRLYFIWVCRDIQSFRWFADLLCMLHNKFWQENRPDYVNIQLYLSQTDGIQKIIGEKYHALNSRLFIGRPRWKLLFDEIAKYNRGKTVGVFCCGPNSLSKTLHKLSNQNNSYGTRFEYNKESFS

SMILES	composite z-score [1]	z-score [2]	z-score [3]	z-score [4]	z-score [5]	composite z-score [6]	composite z-score [7]	composite z-score (Torsin-1A (Homo sapiens) [8])	composite z-score (Torsin-1A (Homo sapiens) [9])	composite z-score [10]	z-score [11]	composite z-score [12]	z-score [13]	z-score [14]	z-score [15]	z-score [16]	z-score [17]	z-score [18]	z-score [19]	z-score [20]
Cc1ccc(S[C@]2(C(=O)O)CC(=O)N(C(C)C)[C@@H]2c2ccc(CO)cc2I)cc1	-0.0822	-2.86 (inactive)	-0.29 (inactive)	0.324 (inactive)	0.289 (inactive)	0.513	0.516	0.523	0.202	-0.189	3.35 (inactive)	0.775	14.3 (active)	1.02 (inactive)	0.532 (inactive)	-0.263 (inactive)	2.24	0.899 (inactive)	-2.47 (inactive)	0.852
CC(C)C[C@@H]1NC(=O)[C@@H]2C[C@H](C(=O)NCc3ccc(F)cc3)[C@H](c3cccc(OCCO)c3)N2C1=O	1.9	-0.119 (inactive)	-1.53 (inactive)	0.826 (inactive)	-0.798 (inactive)	-0.443	0.286	0.265	1.3	1.75	1.39 (inactive)	-0.204	8.19 (active)	0.722 (inactive)	-1.79 (inactive)	0.546 (inactive)	0.74	1.33 (inactive)	1.08 (inactive)	1.44
O=C(N1CCCCC1)[C@]1(Cc2ccccc2)N=C(c2ccc(OCCCO)cc2)O[C@@H]1c1ccccc1	0.33	-6.07 (inactive)	-0.759 (inactive)	0.558 (inactive)	0.182 (inactive)	0.997	0.0074	1.03	0.0081	-0.412	-0.834 (inactive)	0.446	28 (active)	20.6 (active)	0.696 (inactive)	1.28 (inactive)	2.33	-2.82 (inactive)	-1.37 (inactive)	-1.7
C=CCC(OC(C)=O)[C@@H]1[C@@H](N(Cc2cc3ccccc3o2)C(=O)c2cccc3ccccc23)c2cc(OCCCO)ccc2N1C(=O)c1ccc(-c2ccccc2)cc1 (stereo not given in full)	0.15	-1.82 (inactive)	0.861 (inactive)	1.38 (inactive)	-0.654 (inactive)	0.111	-0.196	0.736	0.223	0.464	1.45 (inactive)	0.0341	1.01 (inactive)	0.0907 (inactive)	0.358 (inactive)	0.554 (inactive)	0.332	0.52 (inactive)	-1.87 (inactive)	-2.43
CC(C)NC(=O)[C@@]1(C)c2ccccc2C(=O)N(Cc2cc(C(F)(F)F)cc(C(F)(F)F)c2)[C@H]1c1ccc(CO)cc1	-0.533	-3.78 (inactive)	1.03 (inactive)	0.648 (inactive)	-0.405 (inactive)	-0.417	-0.269	-0.979	-0.723	-0.328	-0.204 (inactive)	0.0328	11.8 (active)	1.66 (inactive)	1.35 (inactive)	0.377 (inactive)	0.401	-1.13 (inactive)	0.154 (inactive)	0.685
COc1ccc(C(=O)Nc2ccc(CN3C(=O)[C@]4(O[C@H](CCO)[C@@H]([Si](C)(C)c5ccc(OC)cc5)[C@@H]4C)c4ccccc43)cc2)cc1	0.406	-7.95 (inactive)	-0.925 (inactive)	8.84 (active)	-1.89 (inactive)	0.566	0.0014	0.108	0.165	1.48	-1.37 (inactive)	0.199	5.29 (inactive)	2.11 (inactive)	-0.205 (inactive)	2.12 (inactive)	-1.38	-6.37 (inactive)	-2.55 (inactive)	-1.54
O=C1C2C=CC(C(O)c3cccc4ccccc34)N(Nc3ccccc3F)C2C(=O)N1c1ccccc1 (stereo not given)	0.115	-0.586 (inactive)	-0.732 (inactive)	-0.62 (inactive)	0.276 (inactive)	1.66	0.103	1.44	0.993	-0.458	-0.875 (inactive)	0.419	3.49 (inactive)	1.34 (inactive)	-0.481 (inactive)	1.05 (inactive)	-0.607	-0.26 (inactive)	-2.65 (inactive)	-1.21
C=CCNC(=O)[C@H]1[C@@H]2C(=O)O[C@@H](c3ccccc3)[C@@H](c3ccccc3)N2[C@@H](c2ccccc2OCCO)[C@]12C(=O)Nc1ccc(C#CCC(C(=O)OC)C(=O)OC)cc12	0.761	-3.8 (inactive)	0.608 (inactive)	-0.0784 (inactive)	0.876 (inactive)	0.999	0.277	0.954	1.06	1.84	0.0038 (inactive)	0.924	5.08 (inactive)	1.84 (inactive)	-0.223 (inactive)	0.909 (inactive)	-0.318	1.62 (inactive)	0.834 (inactive)	1.5
